Bioassay records deposited in PubChem by several laboratories.
Most compounds without a hit are left out; they make up all but 5% or so of the library.
CHT PAM: allosteric activators of human choline transporter CHT. CHT-expressing cells, membrane potential dye, choline EC20; stronger effect = higher value; LV-AA mutant CHT in HEK293 cells. B-score at 10 µM. actives 0.49% (n = 310,000);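 active means initial fluorescence not abnormally high and integrated response B-score, plate-corrected, over 3 SD above library mean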
ALR inh: human ALR oxidase inhibition via reduced H2O2 | P55789 | purified ALR, DTT oxidation, H2O2 HRP-luminol luminescence | inhibition, % (test concentration not listed) | actives 3.8% (n = 290,000) | AID 485317;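 active means mean replicate inhibition above about 79%, with every replicate also reaching it, limit read from the data; inconclusive means only one of the two criteria met; inactive means mean below limit and not every replicate reaching it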
Target sequence (P55789 whole entry, looked up): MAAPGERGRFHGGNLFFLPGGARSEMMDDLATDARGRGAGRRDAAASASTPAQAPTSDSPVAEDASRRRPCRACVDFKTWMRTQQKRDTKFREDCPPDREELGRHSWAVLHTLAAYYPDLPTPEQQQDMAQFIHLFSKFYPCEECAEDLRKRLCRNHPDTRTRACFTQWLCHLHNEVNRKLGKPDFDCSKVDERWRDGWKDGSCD
PREPL inhibitor: human PREPL enzyme inhibition; Q4J6C6; recombinant PREPL, fluorescence polarization activity-based probe; inhibition, % at 5.96 µM; actives 0.68% (n = 320,000); in the data active means inhibition above about 43%
CHT block: inhibits the human high affinity choline transporter | Q9GZV3 | B-score at 10 µM | actives 0.86% (n = 310,000) | CHT-expressing cells, membrane potential dye, choline response; stronger effect = lower value;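 active means B-score over 3 SD under the library average, and starting fluorescence ratio not unusually high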;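 further: choline stimulus applied at its EC90 after an EC20 pre-addition; B-score computed on integrated fluorescence ratio after choline addition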
AI-2 QS modul: modulates the Vibrio harveyi AI-2 quorum sensing system | activity change, % at 7.5 µM | Vibrio harveyi JMH597 AI-2 luminescence/OD600 ratio, 9 h; stronger effect = lower value; strain lacks LuxN and CqsS sensors; 0 = neutral-control median | actives 0.4% (n = 300,000); in the data active means activity change below about -75%, passing the limit was not always enough; inconclusive means no clear call, values can overlap the other calls;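 further: luminescence divided by OD600 gain over 9 h not by final OD600 alone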
CHT block conf: human CHT inhibition, confirmatory screen. AID 493221. shares compounds with CHT block. CHT activity remaining % of control (stronger effect = lower value), % at 10 µM. actives 70% (n = 2,400). CHT-expressing cells, choline membrane potential dye; LV-to-AA substituted CHT, HEK293 cells;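 active means choline transporter activity left, mean of duplicates at 10 µM, below buffer-only control mean minus 3 SD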;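 further: depolarization triggered by choline at its EC90 following an EC20 pre-addition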
HEK293 MPD ctr: activity in parental HEK293 cells lacking CHT; membrane potential ratio readout (active if shifted either direction beyond buffer ±3SD; no single direction) at 10 µM; shares compounds with CHT block; actives 4% (n = 2,400); AID 493222; membrane potential dye, choline response; active = decrease or increase beyond buffer ±3SD;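 further: parental cells lack the transporter so any hit is non-specific; ratio is peak minus trough fluorescence over baseline after EC90 choline challenge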
Numbers stand for hits; - = inactive; ? = inconclusive; . = no result given.

SMILES	CHT PAM	ALR inh	PREPL inhibitor	CHT block	AI-2 QS modul	CHT block conf	HEK293 MPD ctr
COc1cc(SC)ccc1C(=O)NCCc1c[nH]c2ccccc12	-	.	-	-	-	.	.
O=C(NNC(=S)Nc1cccc(C(F)(F)F)c1)c1ccccc1Cl	-	-	-	-5.8	-	-	-
Cc1ccc(NC(=O)C(=O)NN=C2CCCC2)cc1C	-	-	-	-	-	.	.
OCCC1CN(Cc2cccn2-c2nccs2)CCN1Cc1ccc(F)c(F)c1 (stereo unspecified)	-	-	-	-	-	.	.
Cn1c(=O)c2c(ncn2CC(O)CNc2ccc(Br)cc2)n(C)c1=O (stereo unspecified)	-	-	-	-	-	.	.
Cn1c(=O)c2c(ncn2CCNC2=NCCCCC2)n(C)c1=O	-	-	-	-	-	.	.
COc1ccccc1CCC(=O)OCC(=O)Nc1ccc2[nH]c(=O)[nH]c2c1	-	-	-	-	-	.	.
CC1CCCC(C)N1CCCNC(=O)CN1C(=O)COc2ccc(S(=O)(=O)N3CCOCC3)cc21 (stereo unspecified)	-	-	-	-	.	.	.
C#CCN1C(=O)S/C(=C/c2cc(C)n(CC)c2C)C1=O	-	.	-	-	-	.	.
COc1ccc(C(O)Cn2ccsc2=NC(C)=O)cc1 (stereo unspecified)	-	-	-	-	-	.	.
O=C(CSc1ncccn1)NC(=O)c1ccccc1	-	-	-	-	.	.	.
COc1ccc(C2NC(=O)NC(C)=C2[N+](=O)[O-])cc1OC (stereo unspecified)	-	-	-	-	-	.	.
COc1cccc2sc(N(CCN(C)C)C(=O)c3ccc4c(c3)CCCC4)nc12	-	-	-	-10	-	17.7%	-
CCn1c(SCC(=O)Nc2ccc(OC)cc2)nc2nc3c(cc2c1=O)COC(C)(C)C3	-	.	-	-4.97	-	-	-
COc1ccc(N2C(=O)Cc3c2nc(N)c(C#N)c3N)cc1	-	.	-	-	-	.	.
O=c1cc(-c2ccccc2)nc2c(-c3ccccc3)c(C(F)(F)F)[nH]n12	-	.	-	-5.73	-	68.8%	-
O=C(COc1ccc(F)c(Cl)c1)N1CCCCCCC1	-	-	-	-	-	.	.
COC(=O)C(Oc1ccc2c(-c3ccc(OC)cc3)cc(=O)oc2c1)c1ccccc1 (stereo unspecified)	-	-	-	-6.17	-	-	-
CC(=O)Oc1ccc(C(=O)Nc2ccc(S(=O)(=O)NCC3CCCO3)cc2)cc1 (stereo unspecified)	-	.	-	-5.1	-	70%	-
O=C1NC(=Nc2ccccc2Cl)S/C1=C\c1cccc([N+](=O)[O-])c1O	-	-	-	-5	-	38%	-
O=C(c1ccncc1)c1ccc(N2CCN(C3CC(=O)N(Cc4cccs4)C3=O)CC2)cc1 (stereo unspecified)	-	.	-	-5.6	-	-	-
CCOc1cc(/C=N/NC(=O)c2ccc(CN3CCOCC3)cc2)ccc1OC	-	-	-	-9	-	-	-
COc1ccc(-c2csc(N)n2)cc1	-	.	-	-	-	.	.
Cc1cc(C)nc(NS(=O)(=O)c2ccc(NC(=O)C3CC3)cc2)n1	-	.	-	-	-	.	.
COc1ccc(N2C(=NC(=O)c3ccc(Br)cc3)SC3CS(=O)(=O)CC32)cc1 (stereo unspecified)	.	-	-	.	.	.	.
SMILES	CHT PAM	ALR inh	PREPL inhibitor	CHT block	AI-2 QS modul	CHT block conf	HEK293 MPD ctr
CCCCN(CCCNC(=O)CN1C(=O)COc2ccccc21)c1ccccc1	-	-	-	-	-	.	.
Cn1c(SCc2nc(-c3cccs3)no2)nnc1C1CCCCC1	-	-	-	-7.2	-	-	-
CC(C)N(Cc1ccccc1)C(=O)COC(=O)C1CCCCC1	.	-	-	.	.	.	.
CC(CCc1ccc(O)cc1)NCc1ccc(Br)cc1 (stereo unspecified)	-	.	-	-5.1	-	-	-
Cc1nc(SCC(=O)NC(=O)NCc2ccccc2)nc(C)c1C	-	-	-	-6.2	-	69%	-
Cc1cccc(C2(c3cccc(C)c3)OC(=O)c3ccccc32)c1	-	-	-	-	-	.	.
CC(C)COCC(CN(Cc1ccccc1)c1ccccc1)N1CCCC1 (stereo unspecified)	-	.	-	-5.2	-	-	-
Oc1c(/C=N/c2ccccn2)sc2ccccc12	-	-	-	-8.2	-	-	-
O=C(O)COCC(=O)Nc1ccc(-n2nc(C(F)(F)F)cc2-c2cccs2)cc1	-	-	-	-	-	.	.
COc1ccccc1NS(=O)(=O)c1cc(C(=O)NCC(C)(C)N2CCOCC2)ccc1C	-	-	-	-	-	.	.
CN(C)CCn1c(=S)[nH]c2ccccc2c1=O	-	.	-	-7.9	-	28%	-
O=C(NCCCOc1cccc(CN2CCCCC2)c1)c1ccc(Cl)c(Cl)c1	-	-	-	-11	-	22%	2.4
Cc1cc(O)ccc1C1(c2ccc(O)cc2C)OC(=O)c2ccccc21	-	-	-	-12	-	63%	-
Cn1ccnc1SCC(=O)N1CCN(S(=O)(=O)c2ccccc2)CC1	-	-	-	-5	-	-	-
COc1ccc(OCc2nnc(SC3CCOC3=O)n2-c2ccccc2)cc1 (stereo unspecified)	-	-	-	-	-	.	.
OCCN1CCN(c2ncnc3scc(-c4ccc(F)cc4)c23)CC1	-	-	.	-5.7	-	33%	-
CCOc1cc2[nH]c(=S)n(C3CC3)c(=O)c2cc1OCC	-	-	-	-	-	.	.
COc1ccc(OC)c(NC(=O)c2cc3n(n2)C(C(F)(F)F)CC(c2ccc4c(c2)OCO4)N3)c1 (stereo unspecified)	-	-	-	-	-	.	.
COc1ccc(C(=O)NC(=S)NNC(=O)c2ccc(C)cc2)cc1	-	-	-	-7.2	?	48.7%	-
C#CCNC(=O)C1=C[C@@H](C2CCCCC2)[C@H](CCCO)[C@@H](OCC)O1	-	-	-	-	-	.	.
